Screening results from PubChem.
Shown are actives, neighbours in structure and some others; about 10% of the full set was active somewhere.
G9a inh – G9a (human) methyltransferase inhibition | Potency, µM (doses to about 102 µM), inactives show at the top dose activity, negative = inhibition, hits mostly inhibitors | Q96KQ7 | 350,000 tested, 8.8% active | G9a H3K9 monomethylation, AlphaScreen, 2 h; also: % is scaled to controls: 0 for no effect and ±100 for the full control effect; nearly all actives have a fitted effect of over 75% in size
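AlphaScreen read-out: biotin-H3K9 peptide (500 nM) methylation by 20 nM enzyme with 20 uM SAM, 2 h at room temperature after 15 min compound preincubation; anti-monomethyl H3K9 antibody plus donor/acceptor beads, 10 min dark.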
GLS inh – blocks human kidney-isoform glutaminase activity. GLS enzymatic activity, qHTS titration. 410,000 tested, 0.21% active. Potency, µM (series often up to 45.5 µM), inactives show at the top dose activity change, negative = inhibition, actives largely listed as inhibitors; also: % is scaled to controls: 0 for no effect and ±100 for the full control effect
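Compounds were pin-transferred onto hKGA, after which L-glutamine (1 mM solution) and a detection mix of glutamate oxidase, HRP and Amplex Red were added. Initial and 30 min RT fluorescence reads were collected.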
BAZ2B inh – BAZ2B (human) inhibition | Q9UIF8 | AlphaScreen BAZ2B-H3K14Ac peptide displacement | Potency, µM (series often up to 114 µM), for the others: at the top dose activity change, negative = inhibition, hits mostly inhibitors | 360,000 tested, 4.4% active | AID 504333; also: % is scaled to controls: 0 for no effect and ±100 for the full control effect; nearly all actives have a fitted effect of over 60% in size
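AlphaScreen displacement of biotin-H3(5-23)K14Ac peptide (50 nM final) from BAZ2B (50 nM final) in PBS pH 7.4, 0.01% Tween-20; complex preformed 30 min RT, then compounds (top 110 uM) 30 min RT, beads 20 min dark.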
HP1b binding inh – blocks HP1-beta chromodomain binding to methylated histone tails; AID 540317; 390,000 tested, 0.56% active; AlphaScreen HP1-beta / biotin-H3K9me3 peptide binding; P83916; Potency, µM (series often up to 114 µM), for the others: top-dose activity change, negative = inhibition, most hits filed as inhibitors; also: nearly all actives have a fitted effect of over 70% in size
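HP1-beta protein (50 nM final) preincubated 30 min at room temperature with biotinylated H3(1-18)K9me3 peptide (50 nM) in PBS pH 7.4, 0.01% Tween-20, then compound added for 30 min. AlphaScreen streptavidin donor/nickel chelate acceptor beads (10 ug/mL final), 30 min dark, luminescence read.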
JMJD2A Tudor – JMJD2A Tudor domain (human) inhibition | O75164 | AlphaScreen JMJD2A-Tudor / H3K4me3 peptide binding | Potency, µM (highest dose often 114 µM), without a hit: at the highest dose activity change, negative = inhibition, hits mostly inhibitors | 390,000 tested, 4.4% active; also: % is scaled to controls: 0 for no effect and ±100 for the full control effect; nearly all actives have a fitted effect of over 50% in size
Target sequence (O75164 whole entry, looked up, the tested form may be a part): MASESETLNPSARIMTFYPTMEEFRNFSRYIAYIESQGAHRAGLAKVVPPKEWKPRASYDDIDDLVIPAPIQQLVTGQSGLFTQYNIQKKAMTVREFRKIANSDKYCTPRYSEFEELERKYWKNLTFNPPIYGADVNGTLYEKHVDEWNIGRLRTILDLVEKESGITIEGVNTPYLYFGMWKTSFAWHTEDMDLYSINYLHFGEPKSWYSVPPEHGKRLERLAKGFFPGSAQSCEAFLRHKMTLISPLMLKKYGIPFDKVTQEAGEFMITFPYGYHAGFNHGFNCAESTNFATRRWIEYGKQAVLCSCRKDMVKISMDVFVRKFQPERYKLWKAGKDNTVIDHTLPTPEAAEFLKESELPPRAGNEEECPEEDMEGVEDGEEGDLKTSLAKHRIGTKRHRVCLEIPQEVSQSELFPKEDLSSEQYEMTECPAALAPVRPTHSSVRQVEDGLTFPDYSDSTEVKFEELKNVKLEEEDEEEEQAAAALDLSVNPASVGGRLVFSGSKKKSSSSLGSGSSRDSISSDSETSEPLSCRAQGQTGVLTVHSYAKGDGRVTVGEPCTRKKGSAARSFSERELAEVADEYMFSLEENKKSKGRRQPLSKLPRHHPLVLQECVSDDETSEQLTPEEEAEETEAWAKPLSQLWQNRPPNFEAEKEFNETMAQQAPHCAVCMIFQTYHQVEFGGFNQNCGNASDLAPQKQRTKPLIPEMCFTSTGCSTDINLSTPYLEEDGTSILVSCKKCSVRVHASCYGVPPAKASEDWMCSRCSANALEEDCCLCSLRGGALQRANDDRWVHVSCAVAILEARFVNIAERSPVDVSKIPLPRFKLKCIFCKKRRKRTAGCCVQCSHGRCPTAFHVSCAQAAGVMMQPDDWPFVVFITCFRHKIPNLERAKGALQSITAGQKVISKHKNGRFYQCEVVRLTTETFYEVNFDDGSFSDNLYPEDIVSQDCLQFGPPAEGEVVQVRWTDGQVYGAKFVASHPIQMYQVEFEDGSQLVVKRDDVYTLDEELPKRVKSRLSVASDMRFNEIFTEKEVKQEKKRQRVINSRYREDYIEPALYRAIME
An asterisk follows results filed as active; ? = inconclusive; . = no result shown; [ ] = dose if it differs, or a comment. Calls follow the shape of the dose curve; as a rule, active = well fitted curve in the direction sought with a large enough effect; inconclusive = small, poorly fitted or top-dose-only effect, or another doubt; inactive = no such curve, though single readings can be large; an effect the other way counts as inactive or inconclusive. Potency is read from the fitted curve at half-maximal effect.

SMILES | G9a inh | GLS inh | BAZ2B inh | HP1b binding inh | JMJD2A Tudor
CCN(CC)c1ccc(NC(=O)C2=CC=CN3CCS(=O)(=O)N=C23)cc1 | ? | 42% | 45µM* | -23% | ?
Cc1ccccc1NC(=S)NC(=O)/C=C/c1ccco1 | . | 11% | 56µM* | ? | ?
O=C(c1ccc(C(F)(F)F)cc1)C1CCCN(C(=O)Cn2cnnn2)C1 (stereo not given) | 23% | 1% | 4% | 13% | -10%
O=C(Nc1nc2ccccc2[nH]1)c1cccc(Cl)c1 | . | -5% | 0% | 34% | -15%
CCN(CC)c1ccc(/C=C(\C#N)C(N)=S)cc1 | 20µM* | 24% | 13µM* | ? | -10%[11.4 µM]
O=C(O)C1C2C=CC(O2)C1C(=O)Nc1ccc(S(=O)(=O)Nc2ccccc2)cc1 (stereo not given) | ? | 2% | -4% | ? | 79µM*
COc1ccccc1-c1ccc(/C=C2/C=C(CC(C)C)OC2=O)o1 | 10µM* | 20% | 40µM* | ? | ?
O=C(Nc1c2c(nn1-c1ccc(F)cc1)CSC2)c1ccc(S(=O)(=O)N2CCOCC2)cc1 | ? | 21% | 5% | 2% | -9%
CCCn1c(SCC(=O)NCC)nc2sc3c(c2c1=O)CCC3 | 23% | ? | 4% | 0% | -12%
CCOC1(OCC)N=C(N)C2(C#N)C(c3ccc(NC(C)=O)cc3)C12C#N (stereo not given) | 50µM* | 3% | 79µM* | 12% | ?
O=C(CCCOc1ccccc1)OCn1nnc2ccccc2c1=O | 12% | -28% | 26% | 92% | 23%
CN(C)c1ccc(C(=O)Nc2ccc(S(=O)(=O)NC3=NCCCCC3)cc2)cc1 | ? | -11% | 2% | 23% | -30%
Cc1ccc2nc(Cc3ccc(N)cc3)[nH]c2c1 | 2%[0.501 µM] | 26% | 56µM* | 18% | -33%
COc1ccc(CN2CCN(S(=O)(=O)c3ccc(F)cc3)CC2)cc1OC | 10µM* | -1% | 32µM* | ? | 3.2µM*
CCC(C)(C)NC(=S)Nc1ccccc1C | 10% | 5% | -16% | 33% | -16%
Nc1nnc(SCCOc2ccc(Br)cc2)s1 | -6%[12.7 µM] | -4% | 5% | 57% | 8%
Cc1cccc(NC(=S)NNC(=O)COc2ccc(Cl)cc2Cl)c1 | 8.9µM* | 6% | -7% | 5% | -19%
Cc1ccc(C)c(-n2c(N)c(C(N)=O)sc2=S)c1 | ? | 2% | -5% | -17% | -32%
COc1ccc(/C=C/C(=O)Oc2cccc(/C=N/NC(=O)COc3c(C)cccc3C)c2)cc1 | -80%[12.7 µM] | 12% | 100µM* | 20% | 2%
Cc1cc(-c2ccccc2)nc2cc(C(=O)NCc3ccco3)nn12 | 50µM* | -4% | 50µM* | -2% | ?
Oc1ccc(N=Nc2ccccc2)cc1 | 50µM* | -7% | ? | -10% | ?
Cc1cc(NC(=O)COC(=O)c2ccc(C)c(C)c2)no1 | . | 1% | . | 18% | -16%
CSc1ccc(C2NC(=O)c3ccccc3N2)cc1 (stereo not given) | . | -7% | . | 22% | -6%
COc1ccccc1C(CNc1ncccc1[N+](=O)[O-])N(C)C (stereo not given) | ? | 9% | -13% | -8% | -22%
Cc1ccc(S(=O)(=O)c2nc(-c3ccc(F)cc3)oc2SCC(N)=O)cc1 | 13µM* | 0% | 0% | 35% | -9%
SMILES | G9a inh | GLS inh | BAZ2B inh | HP1b binding inh | JMJD2A Tudor
Cc1ccc2[nH]c(=O)c(C(c3nnnn3CC3CCCO3)N3CCc4ccccc4C3)cc2c1 (stereo not given) | 2µM* | -2% | ? | 37% | -28%
c1ccc(CN2CCC3(CCc4ccccc43)CC2)cc1 | 4%[59 µM] | . | . | . | .
O=[N+]([O-])c1ccccc1/C=N/Nc1nccnc1Cl | 88%[59 µM] | 24% | ? | -5% | ?
COc1cccc(-c2noc(CCC(=O)NCCc3ccccc3)n2)c1 | 13% | 1% | 14% | 29% | 2%
COC(=O)COc1ccc(S(=O)(=O)N2CCCCC2)cc1[N+](=O)[O-] | 1% | 12% | -10% | 0% | -12%
CCCCOc1ccc(C(=O)N(Cc2ccco2)Cc2ccco2)cc1 | -29%[59 µM] | -19% | -8% | 11% | ?
NC(=S)N/N=C/c1ccc(-c2ccc([N+](=O)[O-])cc2)o1 | 22µM* | 19% | -29% | 32% | -13%
CC(C)CN1CCC(C(=O)NCC2CCCO2)CC1 (stereo not given) | 10µM* | 2% | 56µM* | ? | 7.1µM*
Cc1cc(NC(=O)COc2nnc(-c3ccccc3)c3ccccc23)no1 | 5%[12.7 µM] | 6% | -2% | 34% | 7%
Cc1ccc(Cn2nnc(C(=O)Nc3cc(C)ccc3C)c2N)cc1 | -14%[59 µM] | 20% | 6% | 42% | -7%
CN(CC(=O)Nc1c(Cl)cccc1Cl)C(=O)CCc1nc2sc3c(c2c(=O)[nH]1)CCCC3 | 21%[0.501 µM] | 1% | ? | 7% | -34%
CCCn1ncc(CN2CCC(Oc3ccc(C(=O)N4CCCC4)cc3)CC2)c1C | 12% | -6% | -12%[57.1 µM] | 20% | -13%
Brc1ccc2nc(-c3cccs3)c(NCC3CCCO3)n2c1 (stereo not given) | . | 18% | 50µM* | 18% | -24%
CC(C)C(=O)NNC(=O)C1CC1(c1ccccc1)c1ccccc1 (stereo not given) | 17% | 0% | 4% | -8% | ?
Cc1ccc(CCC(=O)Nc2ccc(C#N)cc2)o1 | 40µM* | 0% | -38% | 33% | -3%
CN(C)S(=O)(=O)c1ccc(C(=O)Nc2nnc(-c3ccco3)o2)cc1 | -4% | 4% | 79µM* | 11% | 89µM*
CC(CN1CCC(O)CC1)c1ccccc1 (stereo not given) | . | 6% | ? | ? | 2.8µM*
Cc1ccc(NC(=O)CN2CCN(C(=O)c3ccco3)CC2)cc1S(=O)(=O)N(C)C | . | -3% | . | ? | 6.3µM*
CCN(c1ccc(NC(=O)COC(=O)CCc2cc(OC)c(OC)c(OC)c2)cc1)C(C)C | 25µM* | 56% | -38% | ? | ?
NC(=O)c1c(N)[nH]c(C(=O)c2ccccc2)c1-c1ccncc1 | . | -10% | . | . | .
N#Cc1c(-n2cccc2/C=N/O)sc2c1CCCC2 | ? | 1% | 45µM* | ? | 45µM*
COc1ccccc1CN1C(=O)[C@@H]2C(CC(N)=O)NC3(C(=O)Nc4c3ccc(Cl)c4C)[C@@H]2C1=O (stereo not given in full) | -18% | -2% | 7% | 9% | -19%
Cc1c(C(=O)OC2CCCC2)[nH]c2c1C(=O)CC(c1ccc(C(C)(C)C)cc1)C2 (stereo not given) | 4%[59 µM] | -1% | 0% | 21% | -21%
